This is part of a sample that, as a whole, favours compounds with a hit. Of some 83,000 tested, about 20% had one in any assay.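 96-well plates, one dose, 48 hours. Percent growth reported; active if below 10.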 Calls of active or inactive are those of the source.
Legend:
Assay in all cases: NCI-60 one-dose screen, 48 h (100 = growth as untreated, 0 = no growth, -100 = all killed)
EKVX NSCLC = conditions: 10 µM unless noted
SN12C renal = conditions: 10 µM unless noted
UO-31 renal = conditions: 10 µM unless noted
TK-10 renal = conditions: 10 µM unless noted
ACHN renal = conditions: 10 µM unless noted
A498 renal = conditions: 10 µM unless noted
CCRF-CEM leukemia = conditions: 10 µM unless noted
MOLT-4 leukemia = conditions: 10 µM unless noted
SR leukemia = conditions: 10 µM unless noted
RPMI-8226 leukemia = conditions: 10 µM unless noted
OVCAR-8 ovarian = conditions: 10 µM unless noted
OVCAR-5 ovarian = conditions: 10 µM unless noted
OVCAR-4 ovarian = conditions: 10 µM unless noted
IGROV1 ovarian = conditions: 10 µM unless noted
OVCAR-3 ovarian = conditions: 10 µM unless noted
NCI/ADR-RES ovarian = conditions: 10 µM unless noted
SK-OV-3 ovarian = conditions: 10 µM unless noted
HS 578T breast = conditions: 10 µM
CAKI-1 renal = conditions: 10 µM unless noted

Measured: growth

Cc1cn(-c2cc(NC(=O)c3ccc(C)c(Nc4nccc(-c5cnccn5)n4)c3)cc(C(F)(F)F)c2)cn1
inactive: EKVX NSCLC 107% | SN12C renal 56.5% | UO-31 renal 62.9% | TK-10 renal 102% | ACHN renal 83.7% | A498 renal 106% | CCRF-CEM leukemia 60.5% | MOLT-4 leukemia 52.6% | SR leukemia 21.5% | RPMI-8226 leukemia 54% | OVCAR-8 ovarian 47.1% | OVCAR-5 ovarian 79% | OVCAR-4 ovarian 99.7% | IGROV1 ovarian 85.1% | OVCAR-3 ovarian 103% | NCI/ADR-RES ovarian 63.8%

O=C(Nc1ccc(N=Nc2ccccc2)cc1)c1cccc2ccccc12
inactive: EKVX NSCLC 71.5% | SN12C renal 78.8% | UO-31 renal 68.3% | TK-10 renal 76.2% | ACHN renal 77.5% | CCRF-CEM leukemia 49.8% | MOLT-4 leukemia 37.2% | SR leukemia 23.3% | RPMI-8226 leukemia 66.1% | OVCAR-8 ovarian 78.7% | OVCAR-5 ovarian 92.5% | OVCAR-4 ovarian 75.8% | SK-OV-3 ovarian 64.5% | IGROV1 ovarian 80.4% | OVCAR-3 ovarian 37.1% | HS 578T breast 72.6% | NCI/ADR-RES ovarian 49.3%

COC(=O)[C@]12CC[C@@H](C)[C@H](C)[C@@H]1C1=CC[C@@H]3[C@@]4(C)C(c5cnco5)=C[C@@](C)(CO)C4=CC[C@@]3(C)[C@]1(C)CC2
inactive: EKVX NSCLC 41.2% | SN12C renal 55.9% | UO-31 renal 44.1% | TK-10 renal 69.6% | ACHN renal 25.4% | CCRF-CEM leukemia 35.5% | MOLT-4 leukemia 10.1% | SR leukemia 21.1% | RPMI-8226 leukemia 26.1% | OVCAR-8 ovarian 60.8% | OVCAR-5 ovarian 78.8% | OVCAR-4 ovarian 40.6% | SK-OV-3 ovarian 67.2% | IGROV1 ovarian 77.6% | OVCAR-3 ovarian 50.1% | HS 578T breast 72.8% | NCI/ADR-RES ovarian 53.9%

Cn1cnc2c(F)c(Nc3ccc(Br)cc3F)c(C(=O)NOCCO)cc21
active: A498 renal -28.4% | OVCAR-5 ovarian 9.55%
inactive: EKVX NSCLC 54% | SN12C renal 56.2% | UO-31 renal 48.8% | TK-10 renal 50.5% | ACHN renal 57.6% | CCRF-CEM leukemia 73.8% | MOLT-4 leukemia 72.9% | SR leukemia 64.6% | RPMI-8226 leukemia 63.5% | OVCAR-8 ovarian 65.8% | OVCAR-4 ovarian 55.9% | SK-OV-3 ovarian 50.2% | IGROV1 ovarian 27.6% | OVCAR-3 ovarian 106% | NCI/ADR-RES ovarian 69.1%

CC(C)(O)CC(=O)NCCn1ccc2ncnc(Nc3ccc(Oc4cccc(C(F)(F)F)c4)c(Cl)c3)c21
inactive: SN12C renal 12.4% | RPMI-8226 leukemia 11% | OVCAR-4 ovarian 25.6% | OVCAR-3 ovarian 32.6%
active: EKVX NSCLC 8.11% | UO-31 renal -6.15% | TK-10 renal -30.3% | ACHN renal 8.71% | A498 renal -28.7% | CCRF-CEM leukemia 7.97% | MOLT-4 leukemia 7.32% | SR leukemia 3.05% | OVCAR-8 ovarian 3% | OVCAR-5 ovarian 3.46% | SK-OV-3 ovarian -21% | IGROV1 ovarian -42.6% | NCI/ADR-RES ovarian 9.15%

COc1cc2nccc(Oc3ccc(NC(=O)Nc4cc(C)on4)c(Cl)c3)c2cc1OC
inactive: EKVX NSCLC 37.6% | SN12C renal 11.6% | ACHN renal 13.7% | CCRF-CEM leukemia 22.3% | RPMI-8226 leukemia 21% | OVCAR-8 ovarian 15.3% | OVCAR-5 ovarian 20.2% | OVCAR-4 ovarian 31.1% | OVCAR-3 ovarian 35.1% | NCI/ADR-RES ovarian 10.2%
active: UO-31 renal -15.3% | TK-10 renal -15.8% | A498 renal -35.9% | MOLT-4 leukemia 7.51% | SR leukemia 4.19% | SK-OV-3 ovarian -17.3% | IGROV1 ovarian 0.0648%

Oc1ccc(/C=N/Nc2nnc(N/N=C/c3ccc(O)cc3O)c3ccccc23)c(O)c1
active: EKVX NSCLC -18.4% | SN12C renal -28% | UO-31 renal 0% | ACHN renal -3.24% | A498 renal -61.1% | CCRF-CEM leukemia -51.4% | MOLT-4 leukemia -26.9% | SR leukemia -26.1% | OVCAR-8 ovarian -60% | OVCAR-5 ovarian 1.16% | OVCAR-4 ovarian -9.22% | SK-OV-3 ovarian -15.4% | IGROV1 ovarian -2.51% | OVCAR-3 ovarian -34.1% | HS 578T breast -76.8% | NCI/ADR-RES ovarian -11.1%
inactive: TK-10 renal 10.5%

CCOC(=O)C1=C(C)NC(=O)NC1c1cc(=O)oc2ccc(C)cc12 (centres undefined)
inactive: EKVX NSCLC 95.2% | SN12C renal 101% | UO-31 renal 93.1% | TK-10 renal 97.1% | ACHN renal 114% | A498 renal 104% | CCRF-CEM leukemia 101% | MOLT-4 leukemia 99.1% | SR leukemia 97.1% | RPMI-8226 leukemia 97.5% | OVCAR-8 ovarian 102% | OVCAR-5 ovarian 107% | OVCAR-4 ovarian 106% | IGROV1 ovarian 103% | OVCAR-3 ovarian 110% | HS 578T breast 109% | NCI/ADR-RES ovarian 102%

Cc1cc2c(-c3nc4ccccn4c3NC34CC5CC(CC(C5)C3)C4)c(O)c(O)cc2c(O)c1-c1c(C)cc2c(-c3nc4ccccn4c3NC34CC5CC(CC(C5)C3)C4)c(O)c(O)cc2c1O
inactive: SN12C renal 15.9% | A498 renal 10.8% | CCRF-CEM leukemia 16.4% | SR leukemia 13.1% | RPMI-8226 leukemia 24.4% | OVCAR-8 ovarian 12.3% | OVCAR-5 ovarian 29.3% | OVCAR-4 ovarian 21.4% | IGROV1 ovarian 21.3% | OVCAR-3 ovarian 27.6%
active: EKVX NSCLC 5.97% | UO-31 renal -2.25% | TK-10 renal 7.59% | ACHN renal 7.04% | MOLT-4 leukemia 8.13% | SK-OV-3 ovarian -11.1% | NCI/ADR-RES ovarian 9.01%

CC(=O)Nc1cccc(-n2c(=O)n(C3CC3)c(=O)c3c(Nc4ccc(I)cc4F)n(C)c(=O)c(C)c32)c1
inactive: EKVX NSCLC 46% | SN12C renal 49.7% | UO-31 renal 12% | TK-10 renal 21.8% | ACHN renal 42% | CCRF-CEM leukemia 68.5% | MOLT-4 leukemia 65.5% | SR leukemia 46.4% | RPMI-8226 leukemia 45.5% | OVCAR-8 ovarian 39% | OVCAR-4 ovarian 37% | SK-OV-3 ovarian 11.3% | IGROV1 ovarian 16.9% | OVCAR-3 ovarian 85.5% | NCI/ADR-RES ovarian 46.6%
active: A498 renal -34.4% | OVCAR-5 ovarian 6.47%

COc1ccc(-c2cc3c(oc2=O)-c2ccccc2OC3OC(C)=O)cc1 (centres undefined)
active: CCRF-CEM leukemia -25.9%
inactive: EKVX NSCLC 73.2% | SN12C renal 91.5% | TK-10 renal 104% | ACHN renal 102% | CAKI-1 renal 113% | A498 renal 100% | MOLT-4 leukemia 72.4% | SR leukemia 80.7% | RPMI-8226 leukemia 83.1% | OVCAR-8 ovarian 107% | OVCAR-5 ovarian 111% | OVCAR-4 ovarian 90.7% | SK-OV-3 ovarian 93.4% | IGROV1 ovarian 103% | OVCAR-3 ovarian 109% | HS 578T breast 89% | NCI/ADR-RES ovarian 93.8%

C[C@@H]1COC(Nc2ccc3ncnc(Nc4ccc(OCc5nccs5)c(Cl)c4)c3c2)=N1
inactive: EKVX NSCLC 32.2% | SN12C renal 53.8% | UO-31 renal 18.7% | TK-10 renal 20.4% | ACHN renal 23.3% | A498 renal 22.5% | CCRF-CEM leukemia 24.7% | MOLT-4 leukemia 18.4% | SR leukemia 17.6% | RPMI-8226 leukemia 18.8% | OVCAR-8 ovarian 10.4% | OVCAR-5 ovarian 59.6% | OVCAR-4 ovarian 25.3% | OVCAR-3 ovarian 31.7%
active: SK-OV-3 ovarian -3.87% | IGROV1 ovarian 0.932% | NCI/ADR-RES ovarian 9.99%
